Measurements published in PubChem BioAssay AID1159580 (chemical genetic matrix, 2015).
Where “and” joins values, the source holds several entries; their conditions need not be identical. Identical values can stand only once. Screen size: about 5,500 compounds; about 2,000 (36%) were called active. Roughly 18% stayed inconclusive and do not appear here. No stated cut-off is given here; in the data, active means normalized growth mostly below about 0.91 (no sharp cut-off); inconclusive means no clear call, values can overlap the other calls; inactive means mostly above about 0.92. Some of the results follow.

Test: chemical genetic growth profiling, strain panel (AID 1159580);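 further: tested at 20 µM; growth read once vehicle control cultures reached saturation at 30 °C; 1 = growth at the plate median or of vehicle wells; lower values mean less growth of the strain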
Conditions: S. cerevisiae deletion strains, growth OD

Measured: normalized growth

O=C(O)[C@H](O)[C@@](O)(Cc1ccc(O)cc1)C(=O)O
inactive: locus YAL013W, strain DEP1, hits give low values 1.04 | locus YAL021C, strain ccr4, hits give low values 1 | locus YAL026C, strain drs2, hits give low values 1 | locus YAL030W, strain snc1, hits give low values 1.01 | locus YBL061C, strain skt5, hits give low values 1.01 | locus YBR009C, strain hhf1, hits give low values 1.01 | locus YBR021W, strain FUR4, hits give low values 1.02 | locus YBR023C, strain chs3, hits give low values 1.02 | locus YBR171W, strain sec66, hits give low values 1.02 | locus YBR229C, strain ROT2, hits give low values 1.02 | locus YBR231C, strain swc5, hits give low values 1.01 | locus YBR279W, strain paf1, hits give low values 1.01 | locus YCL011C, strain gbp2, hits give low values 1.01 | locus YCL016C, strain dcc1, hits give low values 1.02 | locus YCL029C, strain bik1, hits give low values 1.02 | locus YCL061C, strain MRC1, hits give low values 1.02 | locus YCL069W, strain vba3, hits give low values 1 | locus YCR088W, strain abp1, hits give low values 1.01 | locus YDL005C, strain med2, hits give low values 0.996 | locus YDL035C, strain GPR1, hits give low values 1.06 | locus YDL040C, strain nat1, hits give low values 1 | locus YDL074C, strain BRE1, hits give low values 1.06 | locus YDL101C, strain DUN1, hits give low values 1.03 | locus YDL134C, strain PPH21, hits give low values 1.02 | locus YDL185W, strain tfp1, hits give low values 0.992 | locus YDL192W, strain arf1, hits give low values 1.03 | locus YDR001C, strain nth1, hits give low values 1.02 | locus YDR069C, strain doa4, hits give low values 1.01 | locus YDR101C, strain arx1, hits give low values 1.02 | locus YDR137W, strain rgp1, hits give low values 1.03 | locus YDR159W, strain sac3, hits give low values 1 | locus YDR162C, strain NBP2, hits give low values 1.06 | locus YDR195W, strain ref2 0.989 | locus YDR297W, strain sur2, hits give low values 1.01 | locus YDR318W, strain mcm21, hits give low values 1.01 | locus YDR334W, strain swr1, hits give low values 1.01 | locus YDR335W, strain msn5, hits give low values 1 | locus YDR388W, hits give low values 1 | locus YDR392W, strain spt3, hits give low values 0.976 | locus YDR502C, strain sam2, hits give low values 0.995 | locus YEL003W, strain gim4, hits give low values 0.999 | locus YEL037C, strain rad23, hits give low values 1 | locus YEL061C, strain CIN8 (second series), hits give low values 0.999 | locus YER015W, strain faa2, hits give low values 1 | locus YER016W, strain bim1, hits give low values 1 | locus YER110C, hits give low values 0.992 | locus YER111C, strain swi4, hits give low values 1 | locus YER155C, strain BEM2 (second series), hits give low values 1.01 | locus YER155C, strain BEM2, hits give low values 1.01 | locus YER167W, strain BCK2, hits give low values 1.02 | locus YFR010W, strain ubp6, hits give low values 1.01 | locus YGL078C, strain dbp3, hits give low values 1.01 | locus YGL086W, strain mad1, hits give low values 1.01 | locus YGL167C, strain pmr1, hits give low values 1.01 | locus YGL173C, strain kem1, hits give low values 1.02 | locus YGL227W, strain vid30, hits give low values 1.01 | locus YGL240W, strain doc1, hits give low values 1.01 | locus YGL248W, strain PDE1, hits give low values 1.03 | locus YGL253W, strain hxk2, hits give low values 1.01 | locus YGR078C, strain PAC10, hits give low values 1.03 | locus YGR135W, strain pre9, hits give low values 0.987 | locus YGR252W, strain gcn5, hits give low values 0.966 | locus YHR013C, strain ard1, hits give low values 1.02 | locus YHR027C, strain rpn1, hits give low values 1.02 | locus YHR030C, strain SLT2, hits give low values 1.02 and 1.01 | locus YHR079C, strain IRE1 (second series), hits give low values 1 | locus YHR079C, strain IRE1, hits give low values 1 | locus YHR094C, strain hxt1, hits give low values 0.999 | locus YHR129C, strain ARP1, hits give low values 1.02 | locus YHR142W, strain chs7, hits give low values 1.02 | locus YHR200W, strain rpn10, hits give low values 0.996 | locus YIL066C, strain RNR3, hits give low values 1.04 | locus YIL073C, strain SPO22, hits give low values 1.05 | locus YIL125W, strain kgd1, hits give low values 1.02 | locus YIR030C, strain dcg1, hits give low values 1 | locus YJL092W, strain hpr5, hits give low values 1.02 | locus YJL095W, strain BCK1 (second series), hits give low values 1.01 | locus YJL095W, strain BCK1, hits give low values 1.05 and 1.01 | locus YJL115W, strain asf1, hits give low values 0.997 | locus YJL129C, strain trk1, hits give low values 1.03 | locus YJL134W, strain LCB3, hits give low values 1.02 | locus YJL154C, strain vps35, hits give low values 1 | locus YJL164C, strain tpk1, hits give low values 1.01 | locus YJL166W, strain qcr8, hits give low values 1.01 | locus YJL168C, strain set2, hits give low values 1 | locus YJL187C, strain SWE1 (second series), hits give low values 1.04 | locus YJL187C, strain SWE1, hits give low values 1.01 | locus YJR043C, strain POL32, hits give low values 1.06
